Measured values from PubChem BioAssay AID1508609 (The Scripps Research Institute Molecular Screening Center, 2020).
The whole screen tested about 6,700 compounds, of which fewer than 10 were called active.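 Rule for the calls: active = mean percent activation across replicates above the confirmation screen cutoff of 4.91%; inactive = the rest.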 These entries were drawn from the full list.

These molecules were tested against G-protein coupled receptor 151 (Homo sapiens) (UniProt Q8TDV0) (assay: GPR151 activators, triplicate retest, confirmation, cell-based, PathHunter beta-arrestin, luminescence (AID 1508609)). Conditions: GPR151 PathHunter beta-arrestin cells, 90 min, at 11.2 µM, hits give high values, % of EA-reagent control over plate median.
Sequence of G-protein coupled receptor 151 (Homo sapiens) (Q8TDV0 whole entry, looked up): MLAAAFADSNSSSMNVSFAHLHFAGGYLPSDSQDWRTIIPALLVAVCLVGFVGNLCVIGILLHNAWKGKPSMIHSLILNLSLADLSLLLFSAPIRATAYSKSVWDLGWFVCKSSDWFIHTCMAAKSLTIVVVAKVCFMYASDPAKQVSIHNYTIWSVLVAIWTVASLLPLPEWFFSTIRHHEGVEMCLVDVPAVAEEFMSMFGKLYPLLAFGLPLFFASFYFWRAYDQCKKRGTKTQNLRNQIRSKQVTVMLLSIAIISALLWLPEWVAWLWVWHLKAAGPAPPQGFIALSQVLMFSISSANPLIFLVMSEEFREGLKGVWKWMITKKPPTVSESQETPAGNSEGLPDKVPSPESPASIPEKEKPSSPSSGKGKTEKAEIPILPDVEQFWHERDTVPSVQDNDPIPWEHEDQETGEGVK

activation, inactive:
Cc1nnc(SCC(=O)NCc2ccccc2)s1 -1.41%
CCN(CC)c1nc(Nc2cc(OC)c(OC)c(OC)c2)nc(N2CCOCC2)n1 -0.81%
COc1ccc2c(c1)C=C(CN1CCN(CC3CCCCC3)C(CCO)C1)CO2 (configuration not stated) 0.99%
COc1ccc(OC)c(NC(=O)CN(c2cccc(C)c2C)S(C)(=O)=O)c1 -1.37%
CCc1cc2c(=O)c(-c3ccc4c(c3)OCCCO4)coc2cc1OC(=O)N1CCOCC1 -0.64%
COc1cc(Nc2cc(N3CCN(c4ccc(F)cc4)CC3)c3noc4c3c2C(=O)c2ccccc2-4)cc(OC)c1OC -0.64%
O=CN1CCN(CCC(=O)Nc2ccccc2)CC1 1.05%
CC1(C(=O)Nc2cccc(C(F)(F)F)c2)CC2c3ccccc3C1c1ccccc12 (configuration not stated) 0.28%
C=CCN(c1ccc(C(=O)Nc2ccc(OCc3ccccc3)cc2)cc1)S(C)(=O)=O -0.47%
O=C(COc1ccc(S(=O)(=O)NCCc2ccccc2)cc1)NC1CC1 -1.2%
COc1cc(NC(=O)C2CC(c3ccccc3O)=NO2)c(OC)cc1Cl (configuration not stated) 0.24%
CCCCCC(=O)N/N=C(/C)c1ccc(O)cc1O 0.98%
CCOC(=O)c1sc(NC(=O)CSc2ncccn2)c(C#N)c1C -0.62%
O=C(Cn1nnc2ccccc21)N/N=C/c1c(O)ccc2ccccc12 0.12%
CC(C)CCSc1nc2c(c(=O)n1Cc1ccco1)C1(CCCCC1)Cc1ccccc1-2 0.06%
CN1CCN(c2ccc(-c3nc4ccc(C(=O)NCc5nc6ccccc6[nH]5)cc4s3)cc2)CC1 -0.31%
COc1cccc(C(=O)Nc2sc3c(c2C(N)=O)CCCCCC3)c1 0.1%
COc1ccc(N2C(=O)C3CCCN3C2c2cccc(OC)c2)cc1 (configuration not stated) -1.45%
CCOc1ccc(/C=C2N=C(/C=C/c3cccc(Cl)c3Cl)OC\2=O)cc1 -0.04%
CCN(CC)S(=O)(=O)c1ccc(N2CCCC2)c(NC(=O)c2ccc([N+](=O)[O-])o2)c1 0.12%
COCCN1C(=O)CC(CC(=O)NCc2nc3ccccc3[nH]2)(c2ccccc2C)C1=O (configuration not stated) 0.82%
CCc1nn(CCCN2CCN(c3cccc(Cl)c3)CC2)c(=O)n1CCOc1ccccc1 0.13%
CCOC(=O)c1sc2nc(SCC(=O)N(C)Cc3ccccc3)n(Cc3ccc4c(c3)OCO4)c(=O)c2c1C -1.12%
COc1ccccc1C(=O)N/C(=C\c1ccc2c(c1)OCO2)C(N)=O -0.62%
O=C(N/N=C/c1cccc(Cl)c1Cl)c1cccs1 -1.68%
Cc1ccc(NCC(=O)N/N=C\c2ccc(I)o2)cc1 -0.49%
CC1CCN(CC(=O)Nc2ccccc2Cl)CC1 0.1%
CCCOc1ccc([N+](=O)[O-])cc1C=C1C(=O)NC(=O)NC1=O -0.34%
COc1ccc(OC)c(NC(=O)CSc2nnc3[nH]c(=O)c(C)c(C)n23)c1 -0.4%
COc1ccc(C(=O)Cc2cc3ccccc3oc2=O)c(OC)c1 -0.78%
CCc1ccc(-c2ccc(C3CCC(CC)CC3)cc2)nc1 (configuration not stated) -0.84%
CCc1ccc(S(=O)(=O)NCCOc2cc(N3CCOCC3)ncn2)cc1 0.53%
CCOC(=O)C1=C(CC)OC(N)=C(C#N)C1c1ccc(C(F)(F)F)cc1 (configuration not stated) -0.53%
CCC[C@@H]1NC(=O)[C@@H]2C[C@H](NCc3nc(-c4ccc(F)cc4)cs3)CN2C1=O 0.46%
CC(C)CC(C(=O)Nc1cccc([N+](=O)[O-])c1)N1C(=O)c2ccccc2C1=O (configuration not stated) 0.6%
COc1ccc(C(=O)COC(=O)C(Cc2ccccc2)NC(=O)c2ccco2)cc1 (configuration not stated) 0.8%
CCC1(c2ccc(Cl)cc2Cl)NC(=S)N(c2ccc(C)c(C)c2)N1 (configuration not stated) 0.75%
CCC(C(=O)N1CCCCC1)n1c(C)c2cnn(-c3ccccc3)c(=O)c2c1C (configuration not stated) -0.56%
Cc1ccc2cc(C#N)c(SCCO)nc2c1 0.26%
COc1ccc(/C=C(\C#N)C(=O)Nc2cccc(S(=O)(=O)N3CCCCC3)c2)cc1 -1.24%
Cc1ccc(Nc2nc(-c3ccccn3)cs2)cc1C -1%
CC(C)(C)NC(=O)Cc1coc2ccc3ccccc3c12 0.92%
COc1ccc(/C=C(\C#N)C(=O)Nc2ccc(F)cc2)c(OC)c1 0.7%
Cc1ccc(-n2cc(-c3ccccc3)c3c(N4CC(C)OC(C)C4)ncnc32)cc1 (configuration not stated) 0.03%
COc1cc(/C=N/N=C2/NC(=O)CS2)ccc1OC(=O)c1ccccc1C -0.88%
O=C(CN1C(=O)S/C(=C\c2ccc(Cl)s2)C1=O)Nc1ccccc1F -1.03%
CO[C@@H]1COC(=O)[C@@H](C)COC(=O)[C@H](C)NC(=O)C/C=C/[C@H]1C 0.63%
Cn1c2ccccc2c2nnc(SCC(=O)Nc3ccc(NC(=O)C4CC4)cc3)nc21 0.69%
Cc1nn(C)c(C)c1-c1nc2ncnc(NCCO)c2[nH]1 -0.32%
CCc1nnc2n1N(C(C)=O)C(c1ccc3c(c1)CCCC3)=C(C(C)=O)S2 0.79%
CC(C)(C)OC(=O)N1CCC[C@H](Cn2cc(C(=O)O)nn2)C1 0.63%
Cc1nc2cc(C(=O)NCc3ccc4c(c3)OCO4)ccc2n1-c1ccc(OCc2ccccc2)cc1 -1.41%
CCCCNC(=O)C1(c2ccc(OC)cc2)CCOCC1 -0.13%
CCC(=O)N(CCC(Cc1ccccc1)c1ccc2c(c1)OCO2)Cc1ccc(OC(C)C)cc1 (configuration not stated) 1.24%
CC(C)c1ccc(Nc2nccn3c(-c4cccc(CO)c4)cnc23)cc1 1.58%
Cc1ccc(S(=O)(=O)NCc2nc3nc(C)cc(C)n3n2)cc1 -1.42%
Nc1cc(=O)nc(SCC(=O)Nc2nccs2)n1-c1ccc(F)cc1 1.67%
